# Compound activity (PubChem BioAssay)
# Shown are actives, neighbours in structure and some others; about 10% of the full set was active somewhere.
# FLuc inh = inhibitors of firefly (Photinus pyralis) luciferase; P08659; purified P. pyralis luciferase, luminescence, biochemical; Potency, µM (doses to about 115 µM), most hits filed as inhibitors; 76,000 compounds, 2.5% hits; also: nearly all actives have a fitted effect of over 65% in size
# Target sequence (P08659 whole entry, looked up): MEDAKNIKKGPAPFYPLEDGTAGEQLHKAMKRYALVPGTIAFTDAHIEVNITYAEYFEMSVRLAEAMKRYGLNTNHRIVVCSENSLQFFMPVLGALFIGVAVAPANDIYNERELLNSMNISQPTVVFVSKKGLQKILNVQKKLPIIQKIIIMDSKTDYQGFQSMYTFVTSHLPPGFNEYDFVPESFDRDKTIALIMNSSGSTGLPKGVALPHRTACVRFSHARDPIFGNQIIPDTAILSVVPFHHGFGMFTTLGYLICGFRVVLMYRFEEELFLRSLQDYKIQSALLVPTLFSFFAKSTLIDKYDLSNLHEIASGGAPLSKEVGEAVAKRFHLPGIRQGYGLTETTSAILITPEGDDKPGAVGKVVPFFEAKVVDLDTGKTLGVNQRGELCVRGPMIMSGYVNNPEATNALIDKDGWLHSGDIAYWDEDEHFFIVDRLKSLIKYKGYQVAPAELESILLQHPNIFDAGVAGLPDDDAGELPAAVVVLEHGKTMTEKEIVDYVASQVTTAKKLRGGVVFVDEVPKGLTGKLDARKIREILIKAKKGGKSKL
#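 Biochemical qHTS: compound (6-point titration) added to 10uM D-luciferin plus 10uM ATP in Tris acetate pH 7.5 buffer with Mg, Tween-20 and BSA, then purified enzyme at 10nM; light output imaged.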
# HEK293 tox = cytotoxic compounds in HEK 293 cells; HEK 293 viability, ATP luminescence (CellTiter-Glo), 48-72 h; Potency, µM (top dose mostly 115 µM), without a hit: top-dose activity change, negative = cytotoxicity, most hits filed as inhibitors; 94,000 compounds, 6.6% hits; also: nearly all actives have a fitted effect of over 60% in size
#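 HEK 293 cells at 250 cells/well were exposed to compounds by pintool transfer for 48 or 72 hr at 37 degree Celsius, 5% CO2. Viability was read as ATP-coupled luminescence with CellTiter-Glo after 10 min at room temperature.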
# hNpr1 antagonist = human Npr1 receptor antagonism | P16066 | HEK293 hNpr1 GloSensor cGMP, ANP-stimulated luminescence | Potency, µM (doses to about 46.3 µM), for inactives: at the top dose activity change, negative = inhibition, most hits filed as inhibitors | 76,000 compounds, 1.6% hits | AID 1347048; calls by dose curve; also: nearly all actives have a fitted effect of over 60% in size
#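 HEK293 cells stably expressing human Npr1 and cGMP GloSensor pGS-40F, loaded 2 h with 2% GloSensor reagent, given compound 30 min at room temperature. Luminescence read before and 20 min after 0.1 nM hNppA.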
# GPT2 inhibitor = GPT2 alanine aminotransferase inhibition. Recombinant GPT2, coupled pyruvate oxidase/HRP Amplex Red fluorescence. Q8TD30. Potency, µM (doses to about 57.7 µM), for the others: at the highest dose activity change, negative = inhibition, hits mostly inhibitors. 100,000 compounds, 0.25% hits; also: nearly all actives have a fitted effect of over 60% in size
#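 Recombinant GPT2 (10ng/uL) with 250uM a-KG and 2mM L-alanine, 30 min at room temperature, in HEPES pH 7.5 buffer. Pyruvate detected by pyruvate oxidase/HRP/Amplex Red fluorescence after 30 min in the dark; AOA (50uM) as positive control.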
# NIH3T3 tox = kills NIH 3T3 cells. AID 1345082. 94,000 compounds, 4.3% hits. Potency, µM (doses to about 96.7 µM), inactives show top-dose activity change, negative = cytotoxicity, most hits filed as inhibitors. NIH 3T3 viability, CellTiter-Glo ATP luminescence, 48-72 h; also: nearly all actives have a fitted effect of over 55% in size
#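 Cytotoxicity is measured as loss of cellular ATP: NIH 3T3 cells (400/well) are exposed to compound for 48 or 72 hr at 37 °C, then CellTiter-Glo luminescence is imaged after 10 min at room temperature.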
# An asterisk follows results filed as active; i = inactive; ? = inconclusive; / = no result shown; ! = not confirmed by another sample; [ ] = dose if it differs, or a comment. Unless noted, calls follow the shape of the dose curve; as a rule, active = well fitted curve in the direction sought with a large enough effect; inconclusive = small, poorly fitted or top-dose-only effect, or another doubt; inactive = no such curve, though single readings can be large; an effect the other way counts as inactive or inconclusive. % is scaled to controls: 0 for no effect and ±100 for the full control effect; potency is read from the fitted curve at half-maximal effect.
SMILES,FLuc inh,HEK293 tox,hNpr1 antagonist,GPT2 inhibitor,NIH3T3 tox
Cn1c(CO[C@H]2CN(Cc3ccc4c(c3)OCCO4)C[C@H]2F)nc2ccccc21,i,?,-10.0%[70.6 µM],0.2%[88.5 µM],89.1µM*
COCCN1C(=O)c2cccn2CC1CNC(=O)c1ccc(OC)nc1 (centres undefined),i,-4.5%,-0.9%,i,-4.7%
COCCOCc1nc(C2CCCN2C(=O)c2cccs2)no1 (centres undefined),i,i,-7.9%,i,2.9%
O=c1[nH]c(C2CCCN(Cc3ccccc3)C2)nn1-c1ccccc1 (centres undefined),i,100µM*,15.8%[70.6 µM],i,89.1µM*
COc1cc(F)ccc1-c1cc2c(ccn2Cc2ccncc2)c(N2CCOCC2)n1,i,79.4µM*,-9.6%[70.6 µM],1.5%[88.5 µM],?
Cc1ccc(CCNC(=O)C2CCN(C(=O)c3nnn4c3COC(c3ccc(C)cc3)C4)CC2)cc1 (centres undefined),8.91µM*,-9.2%,1.3%,-3.5%,-11.4%
CN1CC(=O)N(c2ccccc2F)Cc2c(NCC3CC3)ncnc21,i,-27.3%[172 µM],6.3%[70.6 µM],2.8%[88.5 µM],-26.6%[138 µM]
O=[S+]1([O-])NC2(CCN(Cc3cccc4ccccc34)C2)CNc2ccccc21 (centres undefined),i,39.8µM*,?,i,?
COc1cccc(Nc2ncc3c(n2)C(C)(C(=O)Nc2nc(C)cs2)CC3)c1 (centres undefined),i,50.1µM*,-27.1%[70.6 µM],3.9%[88.5 µM],?
COc1ccc(CN2Cc3cc(NC(=O)c4ccc(F)cc4F)ccc3OC(C)C2=O)c(OC)c1 (centres undefined),i,44.7µM*,-17.8%,?,?
CCOC(=O)C(Cc1cccc(N2CCN([S+](=O)([O-])c3c(Cl)cccc3Cl)CC2)c1)OC (centres undefined),/,20µM*,/,/,?
COc1ccc(Nc2cnc3ccc(-c4ccc(OC)c(OC)c4)nn23)cn1,?,63.1µM*,1.3%[70.6 µM],?,31.6µM*
O=C(c1cc[nH]c(=O)c1)N1CC(F)(F)C[C@H]1c1nc(C2CC2)no1,i,i,11.1%,i,i
Cc1nc(-c2ccc(OC3CCN(C(=O)NC4CCCCC4)C3)cc2)no1 (centres undefined),i,?,-4.0%,i,?
OCc1cccc(-c2ccc3ncc(Nc4ccnc(N5CCOCC5)c4)n3n2)c1,?,100µM*,5.8%[70.6 µM],0.9%[88.5 µM],?
CCNC(=O)c1cccc2c1CCN2C(=O)Nc1ccc(C)cc1,0.282µM*,?,2.24µM*,1.1%,?
Cc1ccc(NC(=O)N2CCC(CCNC(=O)CC3CCCC3)CC2)cc1F,i,-17.3%,-1.1%,i,-22.9%
CCNC(=O)NC[C@H]1O[C@H](Cc2cc(CN(C)Cc3ccccc3)on2)CC[C@@H]1O,i,-27.6%[172 µM],2.8%[70.6 µM],-9.3%[88.5 µM],?
CCCOc1cccc(-c2cc3c(cc2OC)C(CO)CC(C)(C)CO3)c1 (centres undefined),/,35.5µM*,/,/,31.6µM*
COc1ccc(-c2nn(-c3ccc(F)cc3)c(OC(C)=O)c2-c2ccc(NC(C)=O)cc2)cc1OC,i,?,-15.9%,?,?
CN(C)c1cccc(C(=O)NC2CCCN(c3cc(-c4ccccc4)[nH]n3)C2)c1 (centres undefined),35.5µM*,?,-11.0%,-4.3%,?
NC1CCc2nn(CC3CC3)c(=O)n2CC1 (centres undefined),i,-4.0%,4.5%,-1.5%,0.6%
Cc1nn(-c2ccccc2)c(C)c1[C@@H]1C=C[C@@H](NC(=O)c2ccco2)C1,i,?,35.5µM*,4.9%[88.5 µM],?
COc1cccc(CNC(=O)c2cc(-c3ccsc3)nc3c2cnn3C)c1,/,56.2µM*,/,i,25.1µM*
